Compounds without any hit were thinned out: in the full panel of roughly 79,000, 15% have a hit. Calls of active or inactive are those of the source. No stated cut-off is given here; in the data, active means growth inhibition above about 70%; inactive means the rest.
Tests used:
[1] = NCI Yeast Anticancer Drug Screen. Data for the rad50 strain (AID 155);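 further: 0% = growth of vehicle-only cultures of the same strain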; conditions: S. cerevisiae rad50 strain growth inhibition; at 50.0 µM; stronger effect = higher value
Summary of the method: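 Compounds were tested on a yeast strain with an engineered DNA damage repair alteration; the reported value is growth inhibition normalised to vehicle treatment.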

[2] = NCI Yeast Anticancer Drug Screen. Data for the mec2-1 strain (AID 157); conditions: S. cerevisiae mec2-1 strain, at 50.0 µM, stronger effect = higher value
Summary of the method: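 Cells of the genetically defined mec2-1 yeast strain are incubated with test compound. Inhibition of growth is calculated against vehicle-treated controls.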

[3] = NCI Yeast Anticancer Drug Screen. Data for the sgs1 mgt1 strain (AID 161);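 further: 0% = growth of cultures given vehicle only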; conditions: S. cerevisiae sgs1 mgt1 strain, at 50.0 µM, stronger effect = higher value
Summary of the method: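 Read-out: growth inhibition vs vehicle controls. Cells: mutant yeast strain deficient in DNA damage repair.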

[4] = NCI Yeast Anticancer Drug Screen. Data for the cln2 rad14 strain (AID 165);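 further: 0% = growth equal to vehicle treated cultures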; conditions: S. cerevisiae cln2 rad14 strain, at 50.0 µM, stronger effect = higher value
Summary of the method: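 The screen exposed genetically defined yeast (cln2 rad14) to test compounds and scored growth inhibition relative to vehicle-treated controls.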

[5] = NCI Yeast Anticancer Drug Screen. Data for the bub3 strain (AID 167); conditions: S. cerevisiae bub3 mutant strain, at 50.0 µM, stronger effect = higher value
Summary of the method: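 Growth of a checkpoint-deficient yeast mutant is measured after compound exposure. Values represent inhibition relative to vehicle.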

[6] = NCI Yeast Anticancer Drug Screen. Data for the mlh1 rad18 strain (AID 175); conditions: S. cerevisiae mlh1 rad18 strain growth inhibition; at 50.0 µM; stronger effect = higher value
Summary of the method: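 Compound-treated yeast growth, normalised to vehicle controls. Strain bears defined DNA repair mutations.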

Measured: growth inhibition

CCOc1cccc(N)c1
inactive: [1] -69.2% | [2] -20.7% | [3] -55.5% | [4] -51% | [5] -41.7% | [6] -80.2%

C/C(CCc1cccc([N+](=O)[O-])c1)=N\NC(N)=O
inactive: [1] -19.1% | [2] -10.5% | [3] -6.5% | [4] -1.95% | [5] 7.4% | [6] -29.5%

NC(=O)Cc1c[nH]c2ccc(Br)cc12
inactive: [1] -24.1% | [2] -53.8% | [3] -8.4% | [4] 11.4% | [5] -20.7% | [6] -13.2%

O=C(CCn1[nH]c(=O)c(Cl)c(Cl)c1=O)NOCCCc1ccccc1
inactive: [1] 0.3% | [2] -21.7% | [3] -8.5% | [4] -7.95% | [5] 4.3% | [6] -11.6%

Cc1ccc2cccc3c2c1CC1(C3=O)S(=O)(=O)OCCOS1(=O)=O
inactive: [1] 9.2% | [2] 4.45% | [3] 20.1% | [4] 14.7% | [5] 39% | [6] -2.3%

C=CCCCCCCCCCCC
inactive: [1] -11.3% | [2] -11.2% | [3] -14.1% | [4] 11.7% | [5] 1.95% | [6] -4.9%

CC1CC=CCC1C1OCCO1 (configuration not stated)
inactive: [1] 3.95% | [2] 1.6% | [3] 3.45% | [4] 10.2% | [5] 16.4% | [6] -2.7%

C(=NCCN=Cc1ccccc1)c1ccccc1
inactive: [1] -10.7% | [2] -6.9% | [3] -21.8% | [4] 3.25% | [5] -11.7% | [6] -8.9%

COC(=O)C(=O)C(C(=O)C(=O)Nc1ccccc1C(N)=O)c1nc2ccc(C(=O)c3ccccc3)cc2[nH]c1=O (configuration not stated)
inactive: [1] -3.9% | [2] 20% | [3] -7.4% | [4] -17.1% | [5] -6.1% | [6] 9.5%

CCCCCCCC(=O)Nc1nnc(SCCCCCCCCCCSc2nnc(NC(=O)CCCCCCC)s2)s1
inactive: [1] -33.5% | [2] -14.9% | [3] -5.55% | [4] -52.3% | [5] -0.5% | [6] -4.45%

CCOc1ccc(NC(=O)CC2SC(=Nc3ccc(C)cc3)NC2=O)cc1 (configuration not stated)
inactive: [1] -12.7% | [2] -38.5% | [3] -5.3% | [4] 4.35% | [5] -31.9% | [6] -38%

CC1CC(=O)C2CC(Cl)CCC2(C)C1C (configuration not stated)
inactive: [1] -18.1% | [2] -22.6% | [3] -4.6% | [4] -45.4% | [5] -27.4% | [6] -6.05%

C=C1C(OC(=O)/C=C/c2ccccc2)CC(OC(C)=O)C2(C)C1CC1CC(OC(C)=O)C(C)=C(C(OC(C)=O)C2OC(C)=O)C1(C)C (configuration not stated)
inactive: [1] 38.5% | [2] 6.35% | [3] 14.1% | [4] 21.4% | [5] 25.4% | [6] 24.5%

Clc1ccc2nc[nH]c2c1
inactive: [1] 10.1% | [2] 10.1% | [3] 4.5% | [4] 0.7% | [5] 5.9% | [6] 18.2%

O=C1C=CSc2ccccc2N1
inactive: [1] -2.4% | [2] 2.5% | [3] -2.15% | [4] 4.4% | [5] 2.45% | [6] 4.5%

ClCC1CCCO1 (configuration not stated)
inactive: [1] 23.1% | [2] 12.6% | [3] 31.1% | [4] 3.35% | [5] 24.9% | [6] 25.6%

O=C1NNC=Nc2ccc(cc2)S(=O)(=O)c2ccc(cc2)N=CNNC1=O
inactive: [1] 41.5% | [2] -1.9% | [3] -20.1% | [4] -9.15% | [5] -5.85% | [6] -45.9%

C1CCCC2(CCC1)OCCO2
inactive: [1] 0.7% | [2] 10.4% | [3] -4.05% | [4] -9.55% | [5] 17.1% | [6] 1.65%

CCCNCCCCC(C)Nc1cc(OC)cc2cccnc12 (configuration not stated)
inactive: [1] 7.1% | [2] -14.8% | [3] -15.6% | [4] -21.1% | [5] 8.2% | [6] 23.9%

CC(C)(c1cccs1)c1cscc1C(=O)O
inactive: [1] -0.85% | [2] -6.8% | [3] -13.3% | [4] -28.8% | [5] -9.35% | [6] 16.7%

CSC1=Nc2ccccc2N(C)c2c1c(-c1ccccc1)nn2C
inactive: [1] 34.8% | [2] 32.1% | [3] 28.8% | [4] 28.6% | [5] 43% | [6] 21.6%

CN1CCN(CC(=O)N2c3ccccc3Sc3cc4ccccc4cc32)CC1
inactive: [1] 2.3% | [2] -3.3% | [3] -30% | [4] -1.95% | [5] -13.7% | [6] 28.6%

Cc1ccc(S(=O)(=O)N2CCCC(=O)c3ccccc32)cc1
inactive: [1] -12.4% | [2] 14.4% | [3] -12.9% | [4] 9.35% | [5] 12.1% | [6] 11.3%

CCCN(CCC)CC(O)CN(CCC)CCC
inactive: [1] -0.4% | [2] -24.1% | [3] -21.6% | [4] -36% | [5] 5.55% | [6] -0.3%

CC(=O)OCC1OC(n2cc(F)c(=O)[nH]c2=O)C(NC(=O)N(CCCl)N=O)C(OC(C)=O)C1OC(C)=O (configuration not stated)
inactive: [1] 2.4% | [2] -13.9% | [3] 12.8% | [4] 10.8% | [5] 0.9% | [6] -5.85%

CCC1=C(CC2NCCc3ccccc32)CC2c3cc(OC)c(OC)cc3CCN2C1 (configuration not stated)
inactive: [1] -9.9% | [2] -12.1% | [3] -14.7% | [4] 3.9% | [5] -28% | [6] -11.1%

CC1=CCCCC1
inactive: [1] 3.85% | [2] 2.8% | [3] -1.35% | [4] -5.1% | [5] 8.65% | [6] -7.25%

C=C(C)COc1c(C)c(C)c(OCC(C)C)c(C)c1C
inactive: [1] -4.35% | [2] 9.75% | [3] -0.75% | [4] -8.75% | [5] 3.2% | [6] -10.9%

O=C1Nc2ccccc2C12OCCS2 (configuration not stated)
inactive: [1] -4.1% | [2] 25.2% | [3] 17.2% | [4] -7.4% | [5] 5.25% | [6] 7.25%

O=C(Nc1ccc(Cl)cc1C(F)(F)F)C(=O)Nn1c(=S)[nH]c2ccccc2c1=O
inactive: [1] -5.9% | [2] -15.2% | [3] 8.5% | [4] -2.7% | [5] -1.1% | [6] 18.9%

COC(=O)c1sc(=O)n(-c2ccccc2)c1SCc1ccccc1
inactive: [1] 25.4% | [2] -5.15% | [3] 60% | [4] 12.9% | [5] 30.8% | [6] 18.8%

COc1c(Cl)cc(NC(=S)C#N)cc1Cl
inactive: [1] 20.2% | [2] 20% | [3] 15.2% | [4] 39.6% | [5] 15.4% | [6] -30.9%

COC(=O)c1ccccc1NC(OC)c1cccc([N+](=O)[O-])c1 (configuration not stated)
inactive: [1] 18.6% | [2] 13.4% | [3] 12.1% | [4] 17.7% | [5] 12.6% | [6] 5.55%

Cc1ccc(CN(CCO)Cc2ccccc2)cc1
inactive: [1] 1.75% | [2] 39% | [3] 28.1% | [4] 0.65% | [5] 43.1% | [6] 47.1%

O=C1c2cccc(O)c2C(=O)c2c(OC3OC(CO)C(OC4OC(CO)C(O)C(O)C4O)C(O)C3O)cccc21 (configuration not stated)
active: [1] 94.2%
inactive: [2] 36.2% | [3] 32.5% | [4] -5.55% | [5] 4.15% | [6] 31.4%

COC(=O)N1CC2CC=CC(C2)c2ccccc21 (configuration not stated)
inactive: [1] -13.9% | [2] -37.5% | [3] -1.35% | [4] 5.15% | [5] 16.1% | [6] -9.4%

OCc1ccc(Cl)cc1Cl
inactive: [1] 6.55% | [2] -0.25% | [3] -11.4% | [4] 10.3% | [5] -51.1% | [6] -27.9%

C[N+]1(CC(O)C[N+]2(C)CCCCCC2)CCCCCC1
inactive: [1] 11.3% | [2] 14.1% | [3] -7.65% | [4] -6.2% | [5] -2.9% | [6] 32.8%

COC(=O)/C(C#N)=C(/NCCN)Nc1ccccc1
inactive: [1] -10.5% | [2] -16.4% | [3] -39% | [4] 10.1% | [5] -3.1% | [6] -8.15%

OCc1ccc2ccccc2n1
inactive: [1] 24% | [2] -1.2% | [3] 21.6% | [4] -1.55% | [5] 12.7% | [6] 31.1%

N#C/C(=C/NC(=S)Nc1ccccc1)C(N)=O
inactive: [1] -31.6% | [2] -30.8% | [3] -26.8% | [4] -20% | [5] -15.7% | [6] -16.5%

O=C(O)C1C2CC(C(Br)C2Br)C1C(=O)O (configuration not stated)
inactive: [1] -6.55% | [2] 0.75% | [3] -21.7% | [4] 9.9% | [5] -5.85% | [6] -12.2%
